PubChem BioAssay (EPA / NIEHS)
Calls of active or inactive are those of the source. Rule for the calls: active = hit-call score of the fitted dose curve at least 0.9, where 1 is the maximum; inactive = score below 0.9.

read-out: TIMP1, TIMP1 (gene 7076); assay: LTEA_HepaRG_TIMP1: Life Technologies and Expression Analysis (LTEA) Assay for TIMP1 using HepaRG (AID 2283534); details: mRNA level, 48 h; actives raise or lower the signal;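 for outcome: TaqMan qRT-PCR signal normalized to ACTB GAPDH and POLR2A housekeeping genes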
Procedure: LTEA_HepaRG is a cell based, multiplexed-readout assay that uses HepaRG, a human liver cell line, with measurements taken at 48 hours after chemical dosing on a 96-well plate.LTEA_HepaRG_TIMP1 is one of 102 assay component(s) measured in the LTEA HepaRG cell culture assay. It is a marker of Cell proliferation, survival, death.Data from the assay component LTEA_HepaRG_TIMP1 was analyzed into 1 endpoint. This assay endpoint, LTEA_HepaRG_TIMP1, was analyzed with bidirectional fitting relative to DMSO as the negative control and baseline of activity. Using a type of inducible reporter, measures of mRNA induction for gain or loss-of-signal activity can be used to understand regulation of transcription factor activity. To generalize the intended target to other relatable targets, this assay endpoint is annotated to the protease inhibitor intended target family, where the subfamily is metalloproteinase inhibitor.
A total of 1060 chemcials from the ToxCast library were tested in eight-point concentration-response experiments. Cell culture and cytotoxicity assays were conducted at Thermo Fisher Scientific's Custom Services facility (Madison, WI). A single lot of human HepaRG cells (Thermo Fisher Scientific, Frederick, MD) was used for the cell culture experiments. 96-well format collagen type I coated plates of human HepaRG cells were prepared using established methods. Briefly, cryopreserved HepaRG cells were thawed, plated at a density of approximately 100,000 cells/well in HepaRG Thaw, Plate, and General Purpose media (HPRG770, Thermo Fisher Scientific), and incubated for 48 hours. 0.5% DMSO was selected as vehicle control to balance the requisite need of DMSO in HepaRG cultures to maintain differentiation (for example, baseline metabolism, proportions of hepatocytes vs. cholangiocytes), while enabling further hepatic receptor pathway activation (for example, PXR and CAR) in response to chemical exposure. 48 hours after plating, the culture medium was replaced with HepaRG Serum-Free Incudtion Media. Cells were exposed to each test chemical in duplicate and maintained in CO2 incubators for another 48 hours. Chemical plates were thawed to room temperature and 200x concentrations of treatment groups were prepared. 8-point conentration-reponse curves were made with the highest exposure at 100 uM, followed by half-log dilutions, all in 0.5% DMSO. Each test plate contained variouse controls, induction positive controls (1mM phenobarbital), cytotoxicity positive controls ([…] aflatoxin B1), vehicle controls (0.5% DMSO), and total lysis controls (0.5% DMSO). Cell morphology images were taken using an Essen IncuCyte FLR automated microscope, with six 96-well plates imaged in about 24 minutes. Images were captured and exported and JPEG files. Spent culture media was transfered to black-well plates for the LDH assay, and remaining media was sorted at -80 C for later use. Cells were treated with RLT buffer and frozen until shipped for gene expression analysis. Total RNA was isolated from the cell suspension in 75 uL of Buffer RLT (Qiagen, Germantown, MD 20874) by Quintiles/Expression Analysis (Durham, NC) using a custom isolation procedure. Total RNA from each plate well was transferred to a preamplification plate. Fluidigm's 96.96 Dynamic ArrayTM (Fluidigm, Amsterdam, the Netherlands) technology was used for gene expression analyses by quantitative reverse transcription polymerase chain reaction (qRT-PCR, performed by Quintiles/Expression Analysis, Durham, NC)89. Standard TaqManTM Assays (Applied Biosystems/ThermoFisher Scientific, Foster City, CA) were used to assess the expression of 93 genes selected based on their selectivity and sensitivity to important hepatic receptors known to be modulated by environmental chemicals; importance in human hepatocyte functionality; and hepatotoxicity. […]

Structure (SMILES)	outcome	AC50
CCOP(=O)(OCC)Oc1nc(Cl)c(Cl)cc1Cl	inactive	
Nc1c(Cl)c(F)nc(OCC(=O)O)c1Cl	inactive	
OC(c1ccc(Cl)cc1)(c1ccc(Cl)cc1)C(Cl)(Cl)Cl	inactive	
Cc1nc(N(C)C)nc(OC(=O)N(C)C)c1C	inactive	
COC(=O)NS(=O)(=O)c1ccc(N)cc1	inactive	
CCN(CC)C(=O)C(C)Oc1cccc2ccccc12 (stereo not given)	inactive	
CCCN(CC)CC1COC2(CCC(C(C)(C)C)CC2)O1 (stereo not given)	inactive	
O=P(O)(O)CCCl	inactive	
C=C(C)CN(CC)c1c([N+](=O)[O-])cc(C(F)(F)F)cc1[N+](=O)[O-]	inactive	
COC(=O)NC(=S)Nc1ccccc1NC(=S)NC(=O)OC	inactive	
Nc1cnn(-c2ccccc2)c(=O)c1Cl	inactive	
CC(C)N1C(=O)N(c2ccccc2)CSC1=NC(C)(C)C	inactive	
CCOc1nc(F)cc2nc(S(=O)(=O)Nc3c(Cl)cccc3Cl)nn12	inactive	
CO/N=C(/C1=NOCCO1)c1ccccc1Oc1ncnc(Oc2ccccc2Cl)c1F		50 µM (active)
CC(C)C1(C)N=C(c2ncccc2C(=O)O)NC1=O (stereo not given)	inactive	
CCOP(=S)(OCC)Oc1nc(Cl)n(C(C)C)n1	inactive	
Cn1c(-c2ccccc2)cc(-c2ccccc2)[n+]1C		82.9 µM (active)
CCCCC(O)(Cn1cncn1)c1ccc(Cl)cc1Cl (stereo not given)	inactive	
CNC(=O)Oc1cccc2ccccc12	inactive	
COP(=O)(OC)O/C(C)=C/C(=O)N(C)C	inactive	

Structure (SMILES)	outcome	AC50
C=CCOC(=O)C(C)(C)OC(=O)c1cc(-n2c(=O)cc(C(F)(F)F)n(C)c2=O)ccc1Cl	inactive	
Cc1cc(C)nc(Nc2ccccc2)n1	inactive	
CCCCC(C#N)(Cn1cncn1)c1ccc(Cl)cc1 (stereo not given)	inactive	
CCC(C)n1c(=O)[nH]c(C)c(Br)c1=O (stereo not given)	inactive	
Cc1ccc(N=CN(C)C=Nc2ccc(C)cc2C)c(C)c1	inactive	
CSC(=O)c1c(C(F)F)nc(C(F)(F)F)c(C(=O)SC)c1CC(C)C	inactive	
COC(=O)N(C(=O)N1CO[C@@]2(C(=O)OC)Cc3cc(Cl)ccc3C2=N1)c1ccc(OC(F)(F)F)cc1	inactive	
CCSC(=O)N1CCCCCC1	inactive	
CN=C=S	inactive	
CC(C)NC(=O)N1CC(=O)N(c2cc(Cl)cc(Cl)c2)C1=O	inactive	
COc1cc(Cl)c(OC)cc1Cl	inactive	
CC1(C)CCC(=Cc2ccc(Cl)cc2)C1(O)Cn1cncn1 (stereo not given)	inactive	
CC1(C)CON(Cc2ccccc2Cl)C1=O	inactive	
O=c1n(Cl)c(=O)n(Cl)c(=O)n1Cl	inactive	
CS(=O)(=O)c1ccc(C(=O)C2C(=O)CCCC2=O)c([N+](=O)[O-])c1	inactive	
N#Cc1c[nH]cc1-c1cccc2c1OC(F)(F)O2	inactive	
N#Cc1c(Cl)cccc1Cl	inactive	
COc1cc(OC)nc(NC(=O)NS(=O)(=O)c2ncccc2OCC(F)(F)F)n1	inactive	
COP(=S)(OC)Oc1ccc([N+](=O)[O-])c(C)c1	inactive	
Clc1nc(Cl)nc(Nc2ccccc2Cl)n1	inactive	
